Laboratory results from the supplement of paper PMC11732987, “Enantioselective OTUD7B fragment discovery through chemoproteomics screening and high-throughput optimisation” (Communications Chemistry, 2025).

Legend:
Experiment in all cases: log2 ratio of Biotin-Ahx-Ub-VS probe labelling (fragment/DMSO); higher = less target engagement (more negative = stronger competition), active = hit call of the paper (q ≤ 0.05, log2 ratio ≤ -1)
Details in all cases: compound concentration: 200 uM; treatment time: 3 h
[1] = target: T1, OTUD6B (UniProt Q8N6M0)
T1 sequence (whole entry): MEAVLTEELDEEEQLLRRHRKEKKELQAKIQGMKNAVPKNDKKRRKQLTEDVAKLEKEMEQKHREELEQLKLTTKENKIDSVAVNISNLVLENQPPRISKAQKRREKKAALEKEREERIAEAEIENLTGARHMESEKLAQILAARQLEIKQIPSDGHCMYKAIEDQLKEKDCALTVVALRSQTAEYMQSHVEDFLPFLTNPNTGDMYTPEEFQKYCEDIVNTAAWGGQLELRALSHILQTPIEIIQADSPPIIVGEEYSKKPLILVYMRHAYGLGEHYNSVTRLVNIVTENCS
Procedure, shortened: (§1)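 Triplicate samples of HEK293T lysate, 495 µg each, received fragment at 200 µM or vehicle for 3 h, followed by Biotin-Ahx-Ub-VS (0.5 µM final) for 1 h. After NeutrAvidin enrichment of labelled DUBs and LysC/trypsin digestion, peptides were run by diaPASEF LC-MS/MS. The values are average log2 fragment/vehicle ratios from global-median-normalised Spectronaut label-free quantities, tested by unpaired t-test on proteins having ≥2 unique peptides.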

[2] = target: T2, OTUD7B (UniProt Q6GQQ9)
T2 sequence (whole entry): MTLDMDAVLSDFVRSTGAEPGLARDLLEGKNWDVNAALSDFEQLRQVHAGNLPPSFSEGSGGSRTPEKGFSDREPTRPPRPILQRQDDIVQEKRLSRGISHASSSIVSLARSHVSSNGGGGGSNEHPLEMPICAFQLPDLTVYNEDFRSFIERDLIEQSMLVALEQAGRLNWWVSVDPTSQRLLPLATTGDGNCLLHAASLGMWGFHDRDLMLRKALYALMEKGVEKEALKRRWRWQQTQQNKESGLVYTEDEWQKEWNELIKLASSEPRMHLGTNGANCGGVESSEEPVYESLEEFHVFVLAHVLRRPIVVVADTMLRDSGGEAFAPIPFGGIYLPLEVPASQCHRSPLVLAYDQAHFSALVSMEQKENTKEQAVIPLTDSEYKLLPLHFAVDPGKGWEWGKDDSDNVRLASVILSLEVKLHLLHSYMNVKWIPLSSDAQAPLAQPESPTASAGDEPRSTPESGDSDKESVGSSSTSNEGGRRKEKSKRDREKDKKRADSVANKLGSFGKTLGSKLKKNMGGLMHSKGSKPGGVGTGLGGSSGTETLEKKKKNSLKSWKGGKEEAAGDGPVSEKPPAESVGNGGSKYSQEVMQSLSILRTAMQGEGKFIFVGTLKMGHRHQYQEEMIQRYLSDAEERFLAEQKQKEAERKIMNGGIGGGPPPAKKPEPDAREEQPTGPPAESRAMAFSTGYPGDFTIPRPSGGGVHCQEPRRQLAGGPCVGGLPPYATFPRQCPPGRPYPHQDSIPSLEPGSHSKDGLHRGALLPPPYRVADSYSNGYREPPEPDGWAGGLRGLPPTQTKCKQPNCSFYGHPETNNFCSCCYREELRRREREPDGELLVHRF
Procedure, shortened: as §1

[3] = target: PRPF8 (UniProt Q6P2Q9)
Procedure, shortened: as §1

[4] = target: T3, PSMD7 (UniProt P51665)
T3 sequence (whole entry): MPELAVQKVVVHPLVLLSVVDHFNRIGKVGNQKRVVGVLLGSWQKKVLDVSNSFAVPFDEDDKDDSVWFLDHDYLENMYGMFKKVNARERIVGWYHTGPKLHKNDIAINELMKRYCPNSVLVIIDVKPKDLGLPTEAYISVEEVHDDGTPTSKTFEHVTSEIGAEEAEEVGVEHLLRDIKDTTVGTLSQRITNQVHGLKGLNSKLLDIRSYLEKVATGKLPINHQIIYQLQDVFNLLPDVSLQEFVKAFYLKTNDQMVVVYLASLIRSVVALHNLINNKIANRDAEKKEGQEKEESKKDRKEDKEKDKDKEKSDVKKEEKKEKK
Procedure, shortened: as §1

[5] = target: UCHL1 (UniProt P09936)
Procedure, shortened: as §1

[6] = target: T4, UCHL3 (UniProt P15374)
T4 sequence (whole entry): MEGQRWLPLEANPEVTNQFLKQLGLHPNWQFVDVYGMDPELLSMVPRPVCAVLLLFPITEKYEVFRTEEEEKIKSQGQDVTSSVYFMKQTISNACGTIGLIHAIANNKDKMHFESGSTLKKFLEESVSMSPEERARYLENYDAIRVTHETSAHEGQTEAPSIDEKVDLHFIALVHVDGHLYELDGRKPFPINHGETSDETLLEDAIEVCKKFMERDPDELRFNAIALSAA
Procedure, shortened: as §1

[7] = target: T5, UCHL5 (UniProt Q9Y5K5)
T5 sequence (whole entry): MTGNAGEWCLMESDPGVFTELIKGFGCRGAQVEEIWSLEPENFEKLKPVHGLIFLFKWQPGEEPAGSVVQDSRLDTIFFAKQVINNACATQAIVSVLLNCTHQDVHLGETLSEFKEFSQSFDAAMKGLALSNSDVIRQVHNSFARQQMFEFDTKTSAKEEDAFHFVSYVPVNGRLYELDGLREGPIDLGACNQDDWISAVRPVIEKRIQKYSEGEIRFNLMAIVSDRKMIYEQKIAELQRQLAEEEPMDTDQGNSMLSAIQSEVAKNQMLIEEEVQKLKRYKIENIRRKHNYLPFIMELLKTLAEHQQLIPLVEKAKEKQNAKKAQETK
Procedure, shortened: as §1

[8] = target: USP10 (UniProt Q14694)
Procedure, shortened: as §1

[9] = target: T6, USP15 (UniProt Q9Y4E8)
T6 sequence (whole entry): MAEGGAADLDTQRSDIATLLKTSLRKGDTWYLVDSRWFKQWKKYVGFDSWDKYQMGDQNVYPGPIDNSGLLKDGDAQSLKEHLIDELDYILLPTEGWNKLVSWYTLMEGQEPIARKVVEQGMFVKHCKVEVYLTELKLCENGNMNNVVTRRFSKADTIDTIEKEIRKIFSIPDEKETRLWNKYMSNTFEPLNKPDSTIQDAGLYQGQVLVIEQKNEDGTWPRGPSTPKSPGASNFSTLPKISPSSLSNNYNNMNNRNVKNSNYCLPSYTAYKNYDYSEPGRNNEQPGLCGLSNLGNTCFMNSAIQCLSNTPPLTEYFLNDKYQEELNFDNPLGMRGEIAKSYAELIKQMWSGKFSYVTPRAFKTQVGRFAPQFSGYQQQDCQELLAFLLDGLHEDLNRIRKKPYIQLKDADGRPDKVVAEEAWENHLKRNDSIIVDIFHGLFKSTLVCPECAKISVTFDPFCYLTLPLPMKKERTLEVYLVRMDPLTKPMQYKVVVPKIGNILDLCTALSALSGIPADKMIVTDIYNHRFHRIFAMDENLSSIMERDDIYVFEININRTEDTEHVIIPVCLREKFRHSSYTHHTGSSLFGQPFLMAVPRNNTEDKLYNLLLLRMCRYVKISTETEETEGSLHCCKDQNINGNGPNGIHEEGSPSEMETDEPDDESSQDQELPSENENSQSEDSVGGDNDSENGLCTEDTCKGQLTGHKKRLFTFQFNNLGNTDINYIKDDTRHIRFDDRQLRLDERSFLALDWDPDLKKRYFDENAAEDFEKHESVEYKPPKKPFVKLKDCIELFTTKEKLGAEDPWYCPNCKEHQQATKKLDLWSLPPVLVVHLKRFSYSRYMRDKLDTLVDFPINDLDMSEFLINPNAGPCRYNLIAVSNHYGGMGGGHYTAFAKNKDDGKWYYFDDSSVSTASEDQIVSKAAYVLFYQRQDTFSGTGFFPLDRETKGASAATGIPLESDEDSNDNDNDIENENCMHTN
Procedure, shortened: as §1

[10] = target: USP16 (UniProt Q9Y5T5)
Procedure, shortened: as §1

Measured: log2 ratio of Biotin-Ahx-Ub-VS probe labelling

UCHL1, sequence (P09936 whole entry, looked up): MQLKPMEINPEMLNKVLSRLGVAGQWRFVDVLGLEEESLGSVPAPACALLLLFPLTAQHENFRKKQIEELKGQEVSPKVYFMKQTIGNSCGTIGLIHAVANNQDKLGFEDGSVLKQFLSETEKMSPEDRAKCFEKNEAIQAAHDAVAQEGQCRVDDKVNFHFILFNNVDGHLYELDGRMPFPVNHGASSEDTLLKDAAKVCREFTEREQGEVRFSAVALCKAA
USP10, sequence (Q14694 whole entry): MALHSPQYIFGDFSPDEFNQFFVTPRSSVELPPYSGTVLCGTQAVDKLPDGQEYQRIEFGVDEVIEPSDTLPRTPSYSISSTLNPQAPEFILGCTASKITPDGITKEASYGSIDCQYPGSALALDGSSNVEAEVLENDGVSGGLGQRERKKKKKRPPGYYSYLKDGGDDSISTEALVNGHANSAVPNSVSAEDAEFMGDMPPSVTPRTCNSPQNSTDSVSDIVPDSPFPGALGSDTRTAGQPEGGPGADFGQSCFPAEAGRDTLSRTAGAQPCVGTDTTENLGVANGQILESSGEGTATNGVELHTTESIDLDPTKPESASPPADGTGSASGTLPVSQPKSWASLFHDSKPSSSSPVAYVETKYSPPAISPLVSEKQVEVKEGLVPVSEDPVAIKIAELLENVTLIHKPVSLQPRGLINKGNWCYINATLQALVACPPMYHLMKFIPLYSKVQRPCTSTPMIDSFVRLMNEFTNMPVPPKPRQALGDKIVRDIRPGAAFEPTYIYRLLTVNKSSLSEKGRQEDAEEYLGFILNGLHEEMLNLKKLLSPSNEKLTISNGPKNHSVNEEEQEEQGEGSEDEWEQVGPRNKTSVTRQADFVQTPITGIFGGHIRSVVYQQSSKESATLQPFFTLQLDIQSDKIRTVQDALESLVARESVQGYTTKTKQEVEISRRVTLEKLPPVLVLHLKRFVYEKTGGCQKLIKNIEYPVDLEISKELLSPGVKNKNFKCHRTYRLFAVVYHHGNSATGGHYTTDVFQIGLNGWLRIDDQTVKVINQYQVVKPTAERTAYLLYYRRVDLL
USP16, sequence (Q9Y5T5 whole entry, looked up): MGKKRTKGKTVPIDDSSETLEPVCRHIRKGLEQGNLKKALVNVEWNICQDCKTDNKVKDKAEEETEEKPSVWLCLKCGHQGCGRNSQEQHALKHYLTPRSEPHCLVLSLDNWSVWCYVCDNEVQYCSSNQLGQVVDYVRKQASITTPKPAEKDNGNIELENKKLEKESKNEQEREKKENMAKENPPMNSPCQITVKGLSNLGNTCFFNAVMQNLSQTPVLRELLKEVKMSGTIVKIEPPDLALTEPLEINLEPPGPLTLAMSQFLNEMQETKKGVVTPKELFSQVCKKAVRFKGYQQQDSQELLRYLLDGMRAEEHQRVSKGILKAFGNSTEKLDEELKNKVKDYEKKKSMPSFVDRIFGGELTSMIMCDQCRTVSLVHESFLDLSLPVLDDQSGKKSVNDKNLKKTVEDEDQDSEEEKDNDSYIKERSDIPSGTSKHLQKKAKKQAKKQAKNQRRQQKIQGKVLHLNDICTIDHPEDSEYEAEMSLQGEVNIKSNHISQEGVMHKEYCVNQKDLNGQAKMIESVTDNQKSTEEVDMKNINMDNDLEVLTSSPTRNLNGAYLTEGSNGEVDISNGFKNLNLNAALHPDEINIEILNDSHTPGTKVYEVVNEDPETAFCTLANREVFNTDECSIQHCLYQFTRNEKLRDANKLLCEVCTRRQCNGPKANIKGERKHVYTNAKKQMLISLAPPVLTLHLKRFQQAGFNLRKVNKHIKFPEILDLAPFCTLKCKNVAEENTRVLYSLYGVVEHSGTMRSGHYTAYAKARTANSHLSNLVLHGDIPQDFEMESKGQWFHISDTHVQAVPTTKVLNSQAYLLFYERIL

Cc1cccn2cc(CCNC(=O)CCl)nc12.Cl
active: [5] -1.98
inactive: [1] -0.414 | [2] -0.338 | [3] 0.19 | [4] -0.207 | [6] 0.136 | [7] -0.00232 | [8] -0.0824 | [9] -0.191 | [10] -0.607
